From PubChem BioAssay (NCI)
Compounds without any hit were thinned out: in the full panel of roughly 83,000, 20% have a hit.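 Cells were grown in 96-well plates and exposed to the test compound at a single concentration for 48 hours; results are reported as percent growth, with values below 10 considered active.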 Active and inactive are the calls of the source.

Tested on: MDA-MB-468 breast
Assay: NCI-60 one-dose screen, 48 h (100 = growth as untreated, 0 = no growth, -100 = all killed)
Settings: 10 µM unless noted

Row | SMILES | growth
1 | C=CC[C@]1(O)CC[C@H]2[C@@H]3CCc4cc(O)ccc4[C@H]3CC[C@@]21C | 87.4% (inactive)
2 | Cc1ccc(-c2cc(-c3cccc(Nc4ccnc5cc(Cl)ccc45)c3)nc3nc(N)[nH]c(=O)c23)cc1 | 28% (inactive)
3 | Nc1nnc2cc(F)ccc2n1 | 122% (inactive)
4 | O=C(Nc1cccc(Cl)c1)Nc1cccc(Cn2c(=O)[nH]c3ccc(Oc4ncccn4)cc3c2=O)c1 | -0.625% (active)
5 | OC(COc1cccc2ccccc12)CN1CCN(c2ccccc2Cl)CC1 (stereo not drawn) | 89.7% (inactive)
6 | Cn1c2ccccc2c2c(OC(=O)c3ccccc3)c3c(nc21)-c1ccccc1C3 | 100% (inactive)
7 | O=C(O)/C=C/C(=O)Nc1cccc(Cn2nnc3cc(Cl)c(Cl)cc32)c1 | 94.2% (inactive)
8 | CC1=NNC(=O)C1CCC(=O)N/N=C(\C)c1ccc2ccccc2c1 (stereo not drawn) | 119% (inactive)
9 | C#CCNC(=O)[C@H](Cc1ccccc1)NC(=O)[C@]12CC[C@@H](C(=C)C)[C@@H]1[C@H]1CC[C@@H]3[C@@]4(C)CCC(=O)C(C)(C)[C@@H]4CC[C@@]3(C)[C@]1(C)CC2 | 63.7% (inactive)
10 | CCOC(=O)COc1c(C)cc(SSc2cc(C)c(OCC(=O)OCC)c(C)c2)cc1C | 109% (inactive)
11 | CC1CCc2c(C(=O)Nc3ncc(Cc4cccc([N+](=O)[O-])c4)s3)csc2C1 (stereo not drawn) | 12.3% (inactive)
12 | COc1c(OCCCN2CCOCC2)ccc2c3n(c(=NC(=O)c4cnc(N)nc4)nc12)CCN3 | -23.5% (active)
13 | Nc1c(C(=O)Nc2cccc(C(F)(F)F)c2)sc2nc3c(cc12)CCCCC3 | -9.93% (active)
